Results reported in PubChem BioAssay (NCI).
Compounds without any hit were thinned out: in the full panel of roughly 83,000, 20% have a hit.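 Cells were grown in 96-well plates and exposed to the test compound at a single concentration for 48 hours; results are reported as percent growth, with values below 10 considered active.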 Activity calls are given as the source filed them.

Legend:
Experiment in all cases: NCI-60 one-dose screen, 48 h (100 = growth as untreated, 0 = no growth, -100 = all killed)
Conditions in all cases: 10 µM unless noted
OVCAR-8 ovarian = test system: OVCAR-8 ovarian
OVCAR-5 ovarian = test system: OVCAR-5 ovarian
OVCAR-4 ovarian = test system: OVCAR-4 ovarian
SK-OV-3 ovarian = test system: SK-OV-3 ovarian
OVCAR-3 ovarian = test system: OVCAR-3 ovarian
NCI/ADR-RES ovarian = test system: NCI/ADR-RES ovarian
RPMI-8226 leukemia = test system: RPMI-8226 leukemia
HS 578T breast = test system: HS 578T breast
IGROV1 ovarian = test system: IGROV1 ovarian

Measured: growth

COc1c(O)cc2c(c1CC=C(C)C)OC(=O)c1c(cc(O)c(CC=C(C)C)c1O)O2
active: NCI/ADR-RES ovarian -13.7%
inactive: OVCAR-8 ovarian 42.4% | OVCAR-5 ovarian 72% | OVCAR-4 ovarian 43.8% | SK-OV-3 ovarian 86.7% | OVCAR-3 ovarian 34.2%

COc1cccc(N2CCN(CC(=O)N3CCN(c4nnc(-c5ccc(Cl)cc5)c(-c5ccc(Cl)cc5)n4)CC3)CC2)c1
inactive: OVCAR-5 ovarian 85.9% | OVCAR-4 ovarian 57.9% | SK-OV-3 ovarian 95.6% | OVCAR-3 ovarian 68.1% | HS 578T breast 58.4% | NCI/ADR-RES ovarian 65.2%
active: RPMI-8226 leukemia -37.2%

COc1ccc(C(=O)/C=C/c2ccc(C)cc2)cc1OC
active: IGROV1 ovarian -18.8% | OVCAR-3 ovarian 4.42%
inactive: RPMI-8226 leukemia 18.9% | OVCAR-5 ovarian 90.1% | OVCAR-4 ovarian 72.6% | SK-OV-3 ovarian 97.7% | HS 578T breast 107% | NCI/ADR-RES ovarian 71.2%

O=C(/C=C/c1c(-c2ccccc2)[nH]c2ccccc12)S(=O)(=O)c1ccccc1
inactive: RPMI-8226 leukemia 21.4% | OVCAR-5 ovarian 100% | OVCAR-4 ovarian 80.1% | SK-OV-3 ovarian 89.5% | IGROV1 ovarian 51.8% | OVCAR-3 ovarian 68.9% | HS 578T breast 90.1% | NCI/ADR-RES ovarian 16.4%

C=C1CCC2C(C)(COC(=O)CC)C(OC(=O)CC)CCC2(C)C1C/C=C1/C(=O)OCC1OC(=O)CC (stereo unspecified)
inactive: OVCAR-4 ovarian 18.7% | SK-OV-3 ovarian 103%
active: OVCAR-8 ovarian -13.9% | OVCAR-5 ovarian -1.17% | IGROV1 ovarian -0.405% | OVCAR-3 ovarian -86.1% | NCI/ADR-RES ovarian -22.9%

CCN(CC)CCOCC[C@H]1CC[C@H]2[C@@H]3[C@H](C)Cc4cc(OS(N)(=O)=O)ccc4[C@H]3CC[C@]12C
active: RPMI-8226 leukemia -56.4% | OVCAR-5 ovarian -50.1% | OVCAR-4 ovarian 8.49% | SK-OV-3 ovarian -94.8% | OVCAR-3 ovarian -86.5% | HS 578T breast -44.6% | NCI/ADR-RES ovarian -70.2%

Fc1ccc(-c2nn3c(-c4cc(C(F)(F)F)cc(C(F)(F)F)c4)nnc3s2)cc1
inactive: OVCAR-8 ovarian 20% | OVCAR-5 ovarian 95.1% | OVCAR-4 ovarian 21.7% | OVCAR-3 ovarian 12.7% | HS 578T breast 24.8% | NCI/ADR-RES ovarian 40.9%
active: SK-OV-3 ovarian -36.1%

O=C(Nc1ccc(Cl)cc1)Nc1nc2ccc(OC(F)(F)F)cc2o1
inactive: OVCAR-8 ovarian 85.4% | OVCAR-5 ovarian 95.9% | OVCAR-4 ovarian 83.7% | SK-OV-3 ovarian 103% | IGROV1 ovarian 130% | OVCAR-3 ovarian 74.3% | HS 578T breast 143% | NCI/ADR-RES ovarian 95%

CCC(=O)Nc1cc2c(cc1Cl)-c1ccccc1C2
inactive: OVCAR-8 ovarian 98% | OVCAR-5 ovarian 85.5% | OVCAR-4 ovarian 101% | SK-OV-3 ovarian 107% | IGROV1 ovarian 86.4% | OVCAR-3 ovarian 106% | NCI/ADR-RES ovarian 90.1%

CCCCCCCCCCCCC1CCCC(C)C1 (stereo unspecified)
inactive: OVCAR-8 ovarian 102% | OVCAR-5 ovarian 105% | SK-OV-3 ovarian 99.7% | IGROV1 ovarian 91.6% | OVCAR-3 ovarian 108% | HS 578T breast 93.3% | NCI/ADR-RES ovarian 95.3%

COc1ccc(N2CCN(CC(=O)N3CCN(c4nnc(-c5ccc(Cl)cc5)c(-c5ccc(Cl)cc5)n4)CC3)CC2)cc1
active: RPMI-8226 leukemia -14.8%
inactive: OVCAR-5 ovarian 91.6% | OVCAR-4 ovarian 55.5% | SK-OV-3 ovarian 99.5% | OVCAR-3 ovarian 52% | HS 578T breast 52.9% | NCI/ADR-RES ovarian 61.7%

O=C1/C(=C/c2ccccc2Cl)CCc2ccccc21
inactive: RPMI-8226 leukemia 95.4% | OVCAR-5 ovarian 109% | OVCAR-4 ovarian 110% | SK-OV-3 ovarian 116% | IGROV1 ovarian 97.3% | OVCAR-3 ovarian 112% | HS 578T breast 99.1% | NCI/ADR-RES ovarian 102%

N#Cc1c(-c2ccccc2)cc(-c2ccccc2)n(CCCC(=O)O)c1=O
inactive: RPMI-8226 leukemia 103% | OVCAR-5 ovarian 104% | OVCAR-4 ovarian 102% | SK-OV-3 ovarian 105% | IGROV1 ovarian 99.4% | OVCAR-3 ovarian 112% | HS 578T breast 107% | NCI/ADR-RES ovarian 99.8%

COCCCNS(=O)(=O)c1ncnc2nc[nH]c12
inactive: RPMI-8226 leukemia 107% | OVCAR-5 ovarian 100% | OVCAR-4 ovarian 113% | SK-OV-3 ovarian 121% | OVCAR-3 ovarian 102% | HS 578T breast 104% | NCI/ADR-RES ovarian 99.5%

O=C(Nc1nc2c(C(F)(F)F)cccc2s1)c1cc(Cl)ccc1O
active: RPMI-8226 leukemia -22.7% | SK-OV-3 ovarian -8.89% | NCI/ADR-RES ovarian 1.26%
inactive: OVCAR-5 ovarian 29.3% | OVCAR-4 ovarian 21.8% | IGROV1 ovarian 24.2% | OVCAR-3 ovarian 10.1%

COc1ccc(C(=O)COc2cccc(/C=C3\COc4ccc5ccccc5c4C3=O)c2)cc1
inactive: OVCAR-8 ovarian 36.9% | OVCAR-5 ovarian 98.3% | OVCAR-4 ovarian 28.1% | SK-OV-3 ovarian 95.7% | OVCAR-3 ovarian 64% | HS 578T breast 88% | NCI/ADR-RES ovarian 46.5%

N[C@H](CS)C(=O)O
inactive: RPMI-8226 leukemia 101% | OVCAR-5 ovarian 103% | OVCAR-4 ovarian 102% | SK-OV-3 ovarian 107% | OVCAR-3 ovarian 122% | HS 578T breast 115% | NCI/ADR-RES ovarian 112%

O=C1/C(=C/c2cccc(Cl)c2)CCc2ccccc21
inactive: RPMI-8226 leukemia 22.3% | OVCAR-5 ovarian 111% | OVCAR-4 ovarian 100% | SK-OV-3 ovarian 114% | IGROV1 ovarian 94% | OVCAR-3 ovarian 104% | HS 578T breast 110% | NCI/ADR-RES ovarian 100%

O=C(Nc1nc2ccc(OC(F)(F)F)cc2s1)c1ccc(F)cc1
inactive: OVCAR-8 ovarian 17.8% | OVCAR-5 ovarian 43% | OVCAR-4 ovarian 25.5% | IGROV1 ovarian 31.1% | HS 578T breast 38.6%
active: SK-OV-3 ovarian 4.63% | OVCAR-3 ovarian -37.8% | NCI/ADR-RES ovarian 6.2%

Cc1cc(C(=O)Nc2ccc3cc(CN4CCOCC4)ccc3n2)c(C)n1-c1ccccc1
inactive: OVCAR-5 ovarian 83.1% | SK-OV-3 ovarian 81.1% | IGROV1 ovarian 66.4% | OVCAR-3 ovarian 26.7% | HS 578T breast 82.3%
active: OVCAR-8 ovarian 4.27% | OVCAR-4 ovarian 6.66% | NCI/ADR-RES ovarian -5.82%

CCOC(=O)Nc1cc(-c2ccc(C)c(NS(C)(=O)=O)c2)nn2c(C)nnc12
active: RPMI-8226 leukemia -20.4% | SK-OV-3 ovarian 4.31% | IGROV1 ovarian -45.6% | OVCAR-3 ovarian -10.4% | HS 578T breast 9.38%
inactive: OVCAR-5 ovarian 32.2% | OVCAR-4 ovarian 22.8% | NCI/ADR-RES ovarian 53.3%

CN(C)CCCNc1nn2c(=O)c3ccccc3nc2c2ccccc12
inactive: RPMI-8226 leukemia 48.8% | OVCAR-5 ovarian 80.9% | OVCAR-4 ovarian 77.4% | SK-OV-3 ovarian 54.6% | OVCAR-3 ovarian 57.7% | HS 578T breast 61.6% | NCI/ADR-RES ovarian 72.7%
active: IGROV1 ovarian -12.2%

CCN(CC)c1ccc(C(=C2C=CC(=[N+](CC)Cc3cccc(S(=O)(=O)O)c3)C=C2)c2ccc(N(CC)Cc3cccc(S(=O)(=O)O)c3)cc2)cc1
inactive: OVCAR-5 ovarian 68.2% | OVCAR-4 ovarian 67.1% | SK-OV-3 ovarian 85.3% | IGROV1 ovarian 16.1% | OVCAR-3 ovarian 14.2% | HS 578T breast 71.9% | NCI/ADR-RES ovarian 92.6%
active: RPMI-8226 leukemia -43.1%

CCOc1cc(/C=C/C(=O)C(C(=O)/C=C/c2ccc(OC(=O)CNc3nnc(C)s3)c(OCC)c2)C(=O)CNc2nnc(C)s2)ccc1OC(=O)CNc1nnc(C)s1
inactive: OVCAR-4 ovarian 23.1% | SK-OV-3 ovarian 43.6% | OVCAR-3 ovarian 11.3% | HS 578T breast 10.1%
active: OVCAR-8 ovarian 2.17% | OVCAR-5 ovarian -11.7% | IGROV1 ovarian -53.7% | NCI/ADR-RES ovarian 7.78%

O=C(/C=C/c1cccc(O)c1)c1cccc(-n2cc(-c3ccccc3)[nH]c2=O)c1
active: OVCAR-8 ovarian 9.12% | OVCAR-5 ovarian -9.18% | IGROV1 ovarian -30.5% | OVCAR-3 ovarian -28% | NCI/ADR-RES ovarian 3.96%
inactive: OVCAR-4 ovarian 20.2% | SK-OV-3 ovarian 106%

Cc1c2oc3c(C)ccc(C(=O)OC(C)C4NC(=O)C(C(C)C)N(C)C(=O)CN(C)C(=O)C5CCCN5C(=O)C(C(C)C)NC4=O)c3nc-2c(C(=O)OC(C)C2NC(=O)C(C(C)C)N(C)C(=O)CN(C)C(=O)C3CCCN3C(=O)C(C(C)C)NC2=O)c(N)c1=O (stereo unspecified)
inactive: OVCAR-5 ovarian 14.6% | SK-OV-3 ovarian 22.5% | NCI/ADR-RES ovarian 16.9%
active: IGROV1 ovarian 7.56% | OVCAR-3 ovarian 5.3% | HS 578T breast -2.72%

O=C(CN1CCN(c2ccc(Cl)cc2)CC1)N1CCN(c2nnc(-c3ccccc3)c(-c3ccccc3)n2)CC1
active: RPMI-8226 leukemia -23.4%
inactive: OVCAR-5 ovarian 86.4% | OVCAR-4 ovarian 30.6% | SK-OV-3 ovarian 85% | OVCAR-3 ovarian 40.9% | HS 578T breast 62.6% | NCI/ADR-RES ovarian 39.2%

O=C(CN1CCN(c2ccc(Cl)cc2)CC1)N1CCN(c2nnc(-c3ccc(Cl)cc3)c(-c3ccc(Cl)cc3)n2)CC1
active: RPMI-8226 leukemia 8.48%
inactive: OVCAR-5 ovarian 103% | OVCAR-4 ovarian 74.2% | SK-OV-3 ovarian 111% | IGROV1 ovarian 37.7% | OVCAR-3 ovarian 78.4% | HS 578T breast 71.7% | NCI/ADR-RES ovarian 72.9%

CCOC(=O)c1cnc2c(C)cc(C)cc2c1NCCCN(C)C
active: RPMI-8226 leukemia 7.09% | IGROV1 ovarian 5.17%
inactive: OVCAR-5 ovarian 38.6% | OVCAR-4 ovarian 44.4% | SK-OV-3 ovarian 38.6% | OVCAR-3 ovarian 34.5% | HS 578T breast 65.7% | NCI/ADR-RES ovarian 31.7%

N#Cc1c(NC(=O)c2ccco2)[n+]([O-])c2ccccc2[n+]1[O-]
inactive: RPMI-8226 leukemia 447% | OVCAR-5 ovarian 89.7% | OVCAR-4 ovarian 109% | SK-OV-3 ovarian 110% | OVCAR-3 ovarian 115% | HS 578T breast 98% | NCI/ADR-RES ovarian 116%
active: IGROV1 ovarian -49.8%

CC(C)N(Cc1ccccc1)c1c(Cl)ssc1=O
active: IGROV1 ovarian -9.19%
inactive: OVCAR-8 ovarian 86.7% | OVCAR-5 ovarian 107% | OVCAR-4 ovarian 104% | SK-OV-3 ovarian 93.7% | OVCAR-3 ovarian 92.5% | HS 578T breast 109% | NCI/ADR-RES ovarian 107%

COc1cc(C(=O)c2cc3c(cc2C)OCO3)cc(OC)c1OC
active: OVCAR-3 ovarian 5.31%
inactive: RPMI-8226 leukemia 39.1% | OVCAR-5 ovarian 43.1% | OVCAR-4 ovarian 38% | SK-OV-3 ovarian 11.1% | IGROV1 ovarian 25.1% | HS 578T breast 44.3% | NCI/ADR-RES ovarian 15.3%

COc1cc(-c2n[nH]nc2-c2ccccn2)cc(OC)c1OC
inactive: RPMI-8226 leukemia 85.1% | OVCAR-5 ovarian 100% | OVCAR-4 ovarian 88.2% | SK-OV-3 ovarian 98.5% | OVCAR-3 ovarian 102% | HS 578T breast 98% | NCI/ADR-RES ovarian 77.9%
